Source: PubChem BioAssay (NCATS)
Results filed as inconclusive are left out. The source made the active and inactive calls. Unless noted, the call rests on the fitted dose curve; in most records, active means well fitted curve in the direction sought with a large enough effect; inconclusive means small, poorly fitted or top-dose-only effect, or another doubt; inactive means no such curve, though single readings can be large; an effect the other way counts as inactive or inconclusive.

Key:
[1] = target: Lysosomal acid glucosylceramidase (Homo sapiens) (UniProt P04062); assay: Glucocerebrosidase-p2 (AID 348; in the data active means potency below about 10 µM; further: potency means the concentration at half of the fitted maximal effect); conditions: purified GBA, blue fluorogenic substrate, 40 min
Outline: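 Compounds titrated from 0.6 nM upwards against 0.2 nM enzyme in pH 5.9 citric acid/KH2PO4, taurocholate, tween-20; blue fluorogenic substrate 80 uM, 40 min room temperature, stopped and read Ex 365/Em 440 for AC50.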

[2] = AP1 Signaling Pathway (AID 357; active means well fitted curve in either direction with a large enough effect, not every such curve was filed as active;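 further: ME-180 reporter cells stimulated with EGF at its EC50 level; on the % scale 0 is the no-effect control and ±100 the full control effect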); conditions: ME-180 AP-1-bla reporter, EGF-induced, beta-lactamase ratio, 5 h; at 7.69 µM (top of the series) unless noted
Outline: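 A ratiometric CCF4 readout (405 nm excitation; 460 and 530 nm emission) quantified AP-1-driven beta-lactamase in ME-180 cells after 5 h with compound and EC50 EGF; AC50 values were derived for activators and inhibitors.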

[3] = target: Cytochrome P450 1A2 (Homo sapiens) (UniProt P05177); assay: p450-cyp1a2 (AID 410; calls by dose curve; further: potency means the concentration at half of the fitted maximal effect); conditions: recombinant CYP1A2, luciferin-ME demethylation, luminescence; series mostly up to 57 µM
Outline: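 Luminescent readout of luciferin formed from Luciferin-ME by human CYP1A2; data normalized against complete inhibition by 57 uM furafylline. Enzyme 20nM, substrate 100uM at Km, 100mM KPO4 buffer, 60 min reaction at room temperature.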

[4] = Stat Signaling Pathway (AID 446; active means well fitted curve in either direction with a large enough effect, not every such curve was filed as active;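 further: ME-180 cervical cancer cells given 40 pM IL-6 alongside compound; SIE-controlled beta-lactamase reporter measured as 460/530 nm FRET emission ratio; on the % scale 0 is the no-effect control and ±100 the full control effect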); conditions: ME-180 SIE beta-lactamase reporter, IL-6 stimulated, 5 h; at 7.69 µM (top of the series) unless noted
Outline: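 Screening format detects activators and inhibitors alike: ME-180 SIE-bla cells stimulated at 40 pM IL-6 for 5 hrs with compound, then dual-emission beta-lactamase read at 405 nm excitation.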

[5] = target: Glucocorticoid receptor (Homo sapiens) (UniProt P04150); assay: GR-GFP Redistribution (AID 450;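 active means compounds whose dose series gives a full or clear partial fitted curve of increased nuclear translocation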; further: potency means the concentration at half of the fitted maximal effect); conditions: U2OS GR-GFP nuclear translocation, laser cytometry, 2 h
[6] = target: Glucocorticoid receptor (Homo sapiens) (UniProt P04150); assay: GR-EFC Redistribution (AID 451; calls by dose curve; further: potency means the concentration at half of the fitted maximal effect); conditions: CHO-K1 GR-EFC translocation, beta-gal luminescence, 2 h
Outline: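 CHO-K1 cells expressing nuclear EA and GR-ED fragments of b-gal; compounds titrated up to 46 uM final, 2 h at 37 C. GR nuclear translocation read as complemented b-gal luminescence after 1 h RT detection.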

[7] = target: Mitogen-activated protein kinase 10 (Mus musculus) (UniProt Q61831); assay: JNK3 AlphaScreen Assay (AID 530; active means well fitted curve in either direction with a large enough effect, not every such curve was filed as active;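 further: kinase came from lysate of stimulated human HepG2 cells; signal reports phosphorylation of biotinylated GST-cJun 1-79 at Ser73 with 10 µM ATP; on the % scale 0 is the no-effect control and ±100 the full control effect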); conditions: JNK3 lysate, c-Jun phosphorylation; series mostly up to 57.1 µM
Outline: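 Pre-activated (IL-1β/TNFα) JNK3 in HepG2 lysates phosphorylates biotin-GST-cJun(1-79), 10 uM ATP; anti-phospho-cJun(Ser73) AlphaScreen read at room temperature, pH 7.6 Tris buffer. Compounds pre-incubated 15 min as titrations.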

[8] = target: Cytochrome P450 3A4 (Homo sapiens) (UniProt P08684); assay: qHTS Assay for Inhibitors and Substrates of Cytochrome P450 3A4 (AID 884); conditions: recombinant CYP3A4, Luciferin-PPXE luminescence; series mostly up to 57.1 µM; further: nearly all actives have a fitted effect of over 50% in size; further: potency means the concentration at half of the fitted maximal effect
Outline: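 20 nM human CYP3A4 with 25 uM Luciferin-PPXE (at KM) in 200 mM KPO4, preincubated 10 min with compound; NADPH regeneration started a 60 min RT reaction. Luciferin detected by luminescence, normalized to 57 uM ketoconazole as full inhibition.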

[9] = target: Cytochrome P450 3A4 (Homo sapiens) (UniProt P08684); assay: qHTS Assay for Activators of Cytochrome P450 3A4 (AID 885); conditions: recombinant CYP3A4, Luciferin-PPXE luminescence, 60 min; series mostly up to 57.1 µM; further: nearly all actives have a fitted effect of over 65% in size
Outline: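 Steps: enzyme/substrate mix dispensed; compound added, 10 min RT; NADPH regeneration solution added, 60 min RT; luciferin detection buffer stops reaction; 20 min later luminescence measured.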

[10] = target: Cytochrome P450 2C19 (Homo sapiens) (UniProt P33261); assay: qHTS Assay for Inhibitors and Substrates of Cytochrome P450 2C19 (AID 899); conditions: recombinant CYP2C19, luciferin-H EGE luminescence; series mostly up to 57.1 µM; further: potency means the concentration at half of the fitted maximal effect; nearly all actives have a fitted effect of over 60% in size
Outline: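 Luminescent read-out of luciferin formed from Luciferin-H EGE (10uM, equal to KM). Enzyme 5nM in 50mM KPO4; compound added, 10 min at 37C, then NADPH regenerating system for 60 min at 37C. Full inhibition defined by 57uM ketoconazole.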

[11] = qHTS Assay for Lipid Storage Modulators (AID 1519; calls by dose curve); conditions: Drosophila S3 cells, BODIPY lipid droplet/cell ratio, laser cytometry, cells loaded with oleic acid; for activity change, negative = inhibition: at 57.5 µM (top of the series)
Outline: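 Cells seeded at 5,000 per well were treated with compounds over a concentration series and loaded with oleic acid (400 uM, as added). Lipid droplet fluorescence (488 nm excitation, 500-530 nm channel) was read by laser-scanning cytometry and normalized to 20 uM Triacsin C.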

[12] = target: Ubiquitin carboxyl-terminal hydrolase 1 (Homo sapiens) (UniProt O94782); assay: Inhibitors of USP1/UAF1: Pilot qHTS (AID 504865); conditions: purified USP1/UAF1, Ub-rhodamine cleavage fluorescence; series mostly up to 54.9 µM; further: nearly all actives have a fitted effect of over 35% in size; further: potency means the concentration at half of the fitted maximal effect
Outline: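 1nM USP1/UAF1 + cpd, 15 min RT; start w/ Ub-Rho 150nM final; kinetic FL 480/540 nm, 6 reads q60 s. Buffer 50mM HEPES pH 7.8, 0.5mM EDTA, 1mM TCEP, 0.01% Tween-20, 0.1 mg/ml BSA.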

[13] = NFAT Signaling Pathway (AID 444; active means well fitted curve in either direction with a large enough effect, not every such curve was filed as active;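 further: carbachol stimulus at about its EC50 of 1 µM final; on the % scale 0 is the no-effect control and ±100 the full control effect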); conditions: Jurkat NFAT-bla M1, carbachol, beta-lactamase ratio, 5 h; at 7.69 µM (top of the series) unless noted
Outline: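 Jurkat cells with NFAT-driven β-lactamase reporter and co-expressed M1 receptor, stimulated with carbachol (final 1 uM, ~EC50), compound titration, 5 h at 37 °C. CCF4 loaded 1 h at RT; 460/530 nm ratio gave %activity and AC50.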

[14] = target: 3',5'-cyclic-AMP phosphodiesterase 4B (Homo sapiens) (UniProt Q07343); assay: qHTS Assay for Inhibitors of PDE-IV (AID 607; active means well fitted activation curve with a large enough effect in the main read-out, with a control signal flat, not every such curve was filed as active; further: % of control where 0% means no effect); conditions: HEK293 ACTOne CNG channel cells, membrane potential fluorescence; series mostly up to 22.9 µM
Outline: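 The readout is membrane depolarisation from a cAMP-sensing CNG channel, detected with a potential dye at ex 535/em 590. Cells were HEK293-derived (endogenous PDE-IV) at 1000 cells/well, titrated up to 22.9 uM final.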

[15] = Confirmation and Secondary Assay for Modulators of Hemoglobin Beta Chain Splicing at IVS2 654 locus (AID 910); conditions: HeLa EGFP-654 splicing reporter, GFP fluorescence, 48 h; series mostly up to 38.3 µM;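 further: HeLa cells stably carrying EGFP split by mutant beta-globin IVS2-654 intron; % of control where 0% means no effect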
Outline: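 HeLa cells stably expressing EGFP interrupted by β-globin IVS2-654 intron, seeded overnight in Opti-MEM/2% FCS, then treated 2 days at 37 °C. Restored splicing read as total peak GFP intensity per well by laser scanning cytometry (488 nm excitation, 500–520 nm emission); 500 nM antisense PNA as control.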

[16] = Confirmation and Secondary Assay for Modulators of Hemoglobin Beta Chain Splicing at IVS2 705 locus (AID 930); conditions: HeLa EGFP-705 splicing reporter, GFP fluorescence, 48 h; series mostly up to 38.3 µM;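 further: HeLa cells stably expressing the EGFP-705 splicing reporter; GFP fluorescence per well restored by corrected splicing of the IVS2-705 intron in EGFP; % of control where 0% means no effect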
Outline: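 Read-out: total peak GFP fluorescence per well (488 nm excitation, 500-520 nm emission) by laser-scanning cytometry. Cells: HeLa EGFP-705 splicing reporter, 2 days compound exposure in Optimem/2% FCS.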

[17] = target: Glutathione peroxidase 1 (Homo sapiens) (UniProt P07203); assay: Primary qHTS Assay for Inhibitors of Recombinant Selenoprotein Glutathione Peroxidase 1 (GPX1) (AID 1845191); conditions: recombinant GPX1, GR-coupled NADPH fluorescence, 15 min; series mostly up to 48.8 µM; further: nearly all actives have a fitted effect of over 65% in size
Outline: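 GR-coupled assay: compounds preincubated 30 min at room temperature with GPX1, then reaction started with CHP; final 10 nM GPX1, 1 mM GSH, 0.5 mM CHP, 0.5 mM NADPH, 100 nM GR, 0.01% BSA, pH 7.5 Tris buffer. NADPH fluorescence (340/450 nm) read at 0 and 15 min.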

[18] = qHTS Assay for Identification of Small Molecule Agonists for Hypoxia Response Element Signaling Pathway (AID 914; active means well fitted activation curve with a large enough effect in the signal ratio, with a control signal flat, not every such curve was filed as active; the % refers to the signal ratio; further: % of control where 0% means no effect); conditions: ME-180 (cervical carcinoma) HRE-bla reporter, beta-lactamase ratio, CoCl2, 17 h; activation: stronger effect = higher value
Outline: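 HRE-bla ME-180 cells, overnight plating in Opti-MEM with 0.5% dialyzed FBS; cpd titration + EC50 CoCl2, 17 h, 37 degrees Celsius; CCF4 2.5 h RT; 460/530 nm ratio; AC50.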

[19] = measured here: cell count channel max response
[20] = measured here: lipid channel max response

Sequence of Ubiquitin carboxyl-terminal hydrolase 1 (Homo sapiens) (O94782 whole entry, looked up): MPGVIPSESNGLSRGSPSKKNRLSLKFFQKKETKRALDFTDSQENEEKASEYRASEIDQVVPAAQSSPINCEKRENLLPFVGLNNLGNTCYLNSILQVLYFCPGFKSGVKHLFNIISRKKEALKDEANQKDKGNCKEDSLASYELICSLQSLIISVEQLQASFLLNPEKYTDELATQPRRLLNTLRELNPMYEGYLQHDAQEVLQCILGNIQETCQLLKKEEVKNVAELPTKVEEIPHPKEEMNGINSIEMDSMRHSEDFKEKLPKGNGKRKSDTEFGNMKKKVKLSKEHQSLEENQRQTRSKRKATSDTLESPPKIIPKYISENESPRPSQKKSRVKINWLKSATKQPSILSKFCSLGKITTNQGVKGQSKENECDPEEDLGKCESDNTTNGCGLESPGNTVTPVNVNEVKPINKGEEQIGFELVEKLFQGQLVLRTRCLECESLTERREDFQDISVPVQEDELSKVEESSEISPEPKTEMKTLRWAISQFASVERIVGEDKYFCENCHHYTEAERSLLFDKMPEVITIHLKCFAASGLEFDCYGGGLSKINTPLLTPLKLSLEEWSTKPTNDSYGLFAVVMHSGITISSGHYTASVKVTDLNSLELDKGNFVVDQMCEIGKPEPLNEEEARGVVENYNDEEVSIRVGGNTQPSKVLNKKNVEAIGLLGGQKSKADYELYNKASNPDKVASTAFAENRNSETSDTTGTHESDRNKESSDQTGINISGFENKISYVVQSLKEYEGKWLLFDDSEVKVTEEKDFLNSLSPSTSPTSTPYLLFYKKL
Sequence of Lysosomal acid glucosylceramidase (Homo sapiens) (P04062 whole entry, looked up): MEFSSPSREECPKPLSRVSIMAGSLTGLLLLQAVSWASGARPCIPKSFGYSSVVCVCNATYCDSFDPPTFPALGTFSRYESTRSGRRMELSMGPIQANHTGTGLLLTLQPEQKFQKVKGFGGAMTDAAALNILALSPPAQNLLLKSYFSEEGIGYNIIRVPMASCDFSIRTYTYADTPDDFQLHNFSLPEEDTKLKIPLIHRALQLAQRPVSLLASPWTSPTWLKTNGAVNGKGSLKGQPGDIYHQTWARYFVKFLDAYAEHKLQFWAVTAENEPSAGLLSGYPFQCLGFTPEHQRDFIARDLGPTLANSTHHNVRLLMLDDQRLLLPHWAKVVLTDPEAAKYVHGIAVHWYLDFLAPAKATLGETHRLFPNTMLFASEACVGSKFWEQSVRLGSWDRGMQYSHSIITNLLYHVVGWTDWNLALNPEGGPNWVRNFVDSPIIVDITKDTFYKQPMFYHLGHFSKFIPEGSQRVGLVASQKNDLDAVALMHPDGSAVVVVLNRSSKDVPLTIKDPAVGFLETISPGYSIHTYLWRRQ
Sequence of Cytochrome P450 1A2 (Homo sapiens) (P05177 whole entry, looked up): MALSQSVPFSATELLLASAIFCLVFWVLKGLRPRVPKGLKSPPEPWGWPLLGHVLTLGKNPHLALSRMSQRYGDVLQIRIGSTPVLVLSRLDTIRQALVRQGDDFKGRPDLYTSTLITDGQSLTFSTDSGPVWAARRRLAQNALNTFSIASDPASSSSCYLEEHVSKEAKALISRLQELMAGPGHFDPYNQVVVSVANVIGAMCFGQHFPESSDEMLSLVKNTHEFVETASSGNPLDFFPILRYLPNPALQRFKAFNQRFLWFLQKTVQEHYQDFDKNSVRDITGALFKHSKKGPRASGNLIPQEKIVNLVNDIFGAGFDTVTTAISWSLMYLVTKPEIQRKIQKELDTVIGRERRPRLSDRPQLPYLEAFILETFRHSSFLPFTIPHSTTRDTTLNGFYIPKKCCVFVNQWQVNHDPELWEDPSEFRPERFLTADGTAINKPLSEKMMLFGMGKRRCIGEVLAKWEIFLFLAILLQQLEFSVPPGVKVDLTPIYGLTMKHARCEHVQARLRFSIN
Sequence of Glucocorticoid receptor (Homo sapiens) (P04150 whole entry, looked up, the tested form may be a part): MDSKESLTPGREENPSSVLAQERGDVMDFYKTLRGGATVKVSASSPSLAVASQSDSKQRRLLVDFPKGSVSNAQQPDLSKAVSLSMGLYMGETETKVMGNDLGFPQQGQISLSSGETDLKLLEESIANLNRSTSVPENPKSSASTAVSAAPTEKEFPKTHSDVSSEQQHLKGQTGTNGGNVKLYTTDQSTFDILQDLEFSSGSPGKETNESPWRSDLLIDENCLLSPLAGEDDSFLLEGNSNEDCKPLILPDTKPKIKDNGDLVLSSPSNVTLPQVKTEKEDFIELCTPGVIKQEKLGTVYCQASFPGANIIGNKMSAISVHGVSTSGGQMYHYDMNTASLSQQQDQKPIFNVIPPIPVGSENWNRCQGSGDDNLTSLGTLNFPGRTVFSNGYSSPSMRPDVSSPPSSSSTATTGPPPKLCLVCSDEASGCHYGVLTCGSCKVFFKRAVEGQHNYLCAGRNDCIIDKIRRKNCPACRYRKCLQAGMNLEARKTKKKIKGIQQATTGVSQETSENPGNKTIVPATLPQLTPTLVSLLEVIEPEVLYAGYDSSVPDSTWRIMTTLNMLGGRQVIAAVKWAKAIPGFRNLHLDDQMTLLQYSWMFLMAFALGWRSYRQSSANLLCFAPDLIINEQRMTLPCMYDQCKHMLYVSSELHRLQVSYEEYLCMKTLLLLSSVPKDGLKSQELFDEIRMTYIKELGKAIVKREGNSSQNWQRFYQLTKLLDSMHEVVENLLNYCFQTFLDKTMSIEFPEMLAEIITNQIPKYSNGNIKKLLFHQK
Sequence of Cytochrome P450 3A4 (Homo sapiens) (P08684 whole entry, looked up): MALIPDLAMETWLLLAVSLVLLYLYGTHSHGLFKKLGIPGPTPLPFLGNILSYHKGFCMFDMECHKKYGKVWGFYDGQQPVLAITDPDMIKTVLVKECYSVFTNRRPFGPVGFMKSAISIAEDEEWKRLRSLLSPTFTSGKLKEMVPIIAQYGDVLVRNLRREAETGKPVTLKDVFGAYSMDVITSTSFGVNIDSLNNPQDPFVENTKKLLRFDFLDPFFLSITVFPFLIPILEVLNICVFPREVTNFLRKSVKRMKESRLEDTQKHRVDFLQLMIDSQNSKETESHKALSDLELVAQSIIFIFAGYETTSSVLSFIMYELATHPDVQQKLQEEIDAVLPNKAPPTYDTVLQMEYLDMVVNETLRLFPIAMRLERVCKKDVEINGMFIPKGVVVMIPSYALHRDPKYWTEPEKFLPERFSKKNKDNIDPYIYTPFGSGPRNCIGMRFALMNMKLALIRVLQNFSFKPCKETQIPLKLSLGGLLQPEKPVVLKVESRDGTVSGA
Sequence of 3',5'-cyclic-AMP phosphodiesterase 4B (Homo sapiens) (Q07343 whole entry, looked up): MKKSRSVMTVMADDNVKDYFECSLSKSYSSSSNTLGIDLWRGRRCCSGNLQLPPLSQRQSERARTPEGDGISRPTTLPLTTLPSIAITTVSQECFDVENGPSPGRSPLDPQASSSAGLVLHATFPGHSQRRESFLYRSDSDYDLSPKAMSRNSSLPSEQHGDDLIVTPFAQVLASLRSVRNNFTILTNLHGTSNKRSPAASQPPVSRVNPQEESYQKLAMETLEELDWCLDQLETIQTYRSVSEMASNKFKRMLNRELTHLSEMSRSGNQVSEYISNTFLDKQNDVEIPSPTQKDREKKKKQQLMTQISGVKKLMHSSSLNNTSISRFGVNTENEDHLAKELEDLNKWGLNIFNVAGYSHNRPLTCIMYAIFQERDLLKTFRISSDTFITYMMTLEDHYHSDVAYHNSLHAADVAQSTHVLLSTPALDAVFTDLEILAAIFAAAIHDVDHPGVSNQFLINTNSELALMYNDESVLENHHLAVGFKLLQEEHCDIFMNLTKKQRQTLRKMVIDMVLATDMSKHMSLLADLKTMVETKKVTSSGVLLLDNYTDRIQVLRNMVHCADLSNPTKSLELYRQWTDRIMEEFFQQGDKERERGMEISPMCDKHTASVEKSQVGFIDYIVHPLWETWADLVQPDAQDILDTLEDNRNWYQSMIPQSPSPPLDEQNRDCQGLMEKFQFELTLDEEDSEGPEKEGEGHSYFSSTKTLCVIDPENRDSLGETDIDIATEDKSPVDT
Sequence of Glutathione peroxidase 1 (Homo sapiens) (P07203 whole entry, looked up): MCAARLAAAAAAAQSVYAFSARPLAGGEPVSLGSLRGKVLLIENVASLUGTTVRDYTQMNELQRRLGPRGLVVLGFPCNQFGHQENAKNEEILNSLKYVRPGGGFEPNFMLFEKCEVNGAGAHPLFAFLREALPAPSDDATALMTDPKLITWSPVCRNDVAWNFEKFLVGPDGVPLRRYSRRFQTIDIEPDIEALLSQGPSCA
Sequence of Cytochrome P450 2C19 (Homo sapiens) (P33261 whole entry, looked up): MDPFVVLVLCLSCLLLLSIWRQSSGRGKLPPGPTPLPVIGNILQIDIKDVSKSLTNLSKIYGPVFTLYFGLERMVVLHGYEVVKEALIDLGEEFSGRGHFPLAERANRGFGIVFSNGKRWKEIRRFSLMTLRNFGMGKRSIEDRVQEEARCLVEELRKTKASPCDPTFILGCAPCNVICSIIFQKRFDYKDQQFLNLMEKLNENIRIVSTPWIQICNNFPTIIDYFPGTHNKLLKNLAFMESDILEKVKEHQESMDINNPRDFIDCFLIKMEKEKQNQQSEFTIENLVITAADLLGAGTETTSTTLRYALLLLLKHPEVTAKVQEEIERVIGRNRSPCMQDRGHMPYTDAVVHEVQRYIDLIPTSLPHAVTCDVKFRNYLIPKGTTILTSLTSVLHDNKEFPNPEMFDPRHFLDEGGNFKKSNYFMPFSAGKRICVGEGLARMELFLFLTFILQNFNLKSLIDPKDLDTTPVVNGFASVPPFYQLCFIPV

Structure (SMILES) | Potency [1] | activity change, negative = inhibition [2] | Potency [3] | activity, negative = inhibition [4] | Potency [5] | Potency [6] | Potency [7] | Potency [8] | Potency [9] | Potency [10] | activity change, negative = inhibition [11] | max response [11, 19] [%] | max response [11, 20] [%] | Potency [12] | activity change, negative = inhibition [13] | Potency [14] | Potency [15] | outcome [16] | outcome [17] | activation [18]
FC(F)(F)c1ccccc1-c1ccc2ncnc(NCc3cccs3)c2c1 | > 11.4 µM (inactive) | 13.7% (inactive) | 7.94 µM (active) | -16.1% (inactive) | > 46 µM (inactive) | > 46 µM (inactive) | inactive | 5.01 µM (active) | inactive | 3.16 µM (active) | -3.1% (inactive) | 9.21 | 5.18 | inactive | – | – | – | – | – | –
Cc1cnc(CNc2ncnc3ccc(-c4ccccc4C(F)(F)F)cc23)cn1 | > 11.4 µM (inactive) | 15.7% (inactive) | 12.6 µM (active) | -29.2% (inactive) | > 46 µM (inactive) | > 46 µM (inactive) | inactive | 2 µM (active) | inactive | – | 0.934% (inactive) | 8.56 | 7.96 | inactive | -22.4% (inactive) | inactive | – | – | – | –
Oc1ccc2c(c1)OCC1(O)Cc3cc(O)c(O)cc3C21 (stereo unspecified) | – | – | – | – | – | – | – | – | inactive | – | 11.4% (inactive) | -15.6 | -7.12 | 79.4 µM (active) | – | – | inactive | inactive | inactive | –
O=c1cc(-c2ccc(O)cc2)oc2cc(O[C@H]3OC(CO)C(O)C(O)C3O)cc(O)c12 (stereo partly specified) | – | – | – | – | – | – | – | inactive | – | – | 6.29% (inactive) | -4.63 | 3.59 | – | – | – | inactive | inactive | – | –
CN1CCN(c2ccnc(-c3ccc(N(C)C)cc3)n2)CC1 | > 11.4 µM (inactive) | -4.67% (inactive) | 0.794 µM (active) | -0.21% (inactive) | > 46 µM (inactive) | > 46 µM (inactive) | inactive | – | inactive | – | 10.5% (inactive) | 22.6 | 29.9 | inactive | 6.45% (inactive) | inactive | – | – | – | 1.71% (inactive)
Cc1nc2cnc(Nc3ccccc3)nc2n(C[C@H]2CCCO2)c1=O | > 11.4 µM (inactive) | -11% (inactive) | – | -15.1% (inactive) | > 9.22 µM (inactive) | > 46 µM (inactive) | inactive | – | inactive | – | -5.71% (inactive) | -3 | -12.3 | inactive | 9.56% (inactive) | inactive | – | – | – | –
